Assay results reported in ChEMBL document CHEMBL3988442, “University of Dundee, Small-Polar-MMV Screening Library” (2021).
Among all 48,000 compounds or so, about 13,000 (27%) showed an effect of 50% or more. The list shows a part of the results.

tested on: Wolbachia pipientis; test: Anti-Wolbachia Cell-Based Screen; format: functional; parameters: scale not given: in the data most compounds retested in dose-response had high values; conditions: 5 µM

**Q.** `CCS(=O)(=O)N1CCN(C(=O)NC(C)C)CC2(CC(=O)N(C)C2)C1` (stereo unspecified) was tested. Which “Percent Effect” value did it give?
**A.** -2.042%

**Q.** For `COc1ccccc1-c1ccc(C2CCCN(C(C)=O)C2)nc1` (stereo unspecified), which “Percent Effect” value is on record?
**A.** 120.7%

**Q.** `CC(=O)N1CCC(N2CC[C@H](c3nc4cc(F)ccc4o3)C2)CC1` was tested. Which “Percent Effect” value did it give?
**A.** -6.986%

**Q.** For `CC1(C)CN(C(=O)CC2CCS(=O)(=O)CC2)C[C@]1(C)O`, which “Percent Effect” value is on record?
**A.** 8.618%

**Q.** Which “Percent Effect” value does the source give for `Cc1ccc(CNC(=O)NCc2ccco2)s1` here?
**A.** 117.2%

**Q.** How did the “Percent Effect” value turn out when `O=C(NCCN1CCOCC1)c1cc(-c2ccc(Cl)s2)[nH]n1` was run?
**A.** 11.57%

**Q.** Which “Percent Effect” value does the source give for `O=C(O)[C@H]1OCC(=O)N(Cc2cccc(Cl)c2)[C@@H]1c1ccccc1` here?
**A.** 97.67%

**Q.** How did the “Percent Effect” value turn out when `Cn1nccc1C(=O)N1CCCN(CCCc2ccccc2)CC1` was run?
**A.** -12.37%

**Q.** With `Cc1cc(CN(C)C(=O)NC(C)Cc2ccco2)no1` (stereo unspecified) as the compound, how does the “Percent Effect” value read?
**A.** 4.671%

**Q.** For `CCOCc1nnc(NCc2cccnc2)o1`, which “Percent Effect” value is on record?
**A.** -1.439%

**Q.** Which “Percent Effect” value does the source give for `CCNc1ccc(-c2ccnc3c2ccn3C)nn1` here?
**A.** -1.559%

**Q.** `COc1ccc(CN(C)CC2(O)CCN(C(=O)c3cccn3C)C2)cc1` (stereo unspecified) was tested. Which “Percent Effect” value did it give?
**A.** -15.88%

**Q.** How did the “Percent Effect” value turn out when `CC(CCc1ccccc1F)C(=O)NS(C)(=O)=O` (stereo unspecified) was run?
**A.** -12.84%

**Q.** Which “Percent Effect” value does the source give for `Cc1cc(N2CCOCC2)ccc1NC(C)c1nc(C(C)C)no1` (stereo unspecified) here?
**A.** 89%

**Q.** `Cc1nc(CN2CCCC(NCCOCC(F)(F)F)C2)no1` (stereo unspecified) was tested. Which “Percent Effect” value did it give?
**A.** -2.958%

**Q.** Which “Percent Effect” value does the source give for `O=C1CCC2(CCN(Cc3cc(F)cc(F)c3)CC2)CN1CCO` here?
**A.** -11.07%

**Q.** For `CCn1ncnc1C(C)NC(=O)COc1ccc(Cl)cc1Cl` (stereo unspecified), which “Percent Effect” value is on record?
**A.** -23.74%

**Q.** For `CCC1=N[C@@]2(CC[C@@H]3CN(C(=O)NCC(C)C)C[C@@H]32)C(=O)N1CC1CC1`, which “Percent Effect” value is on record?
**A.** 11.23%

**Q.** For `CN1CCN(Cc2ccncc2)C(=O)C12CCN(c1nccs1)CC2.O=C(O)C(F)(F)F.O=C(O)C(F)(F)F`, which “Percent Effect” value is on record?
**A.** -19.3%

**Q.** For `CC(C)c1ccc(/C=C/CC(=O)NC2CCS(=O)(=O)CC2)cc1`, which “Percent Effect” value is on record?
**A.** -29.94%

**Q.** Which “Percent Effect” value does the source give for `CC(C)=CCN1CCN(C(=O)c2snnc2C)[C@H]2CS(=O)(=O)C[C@H]21` here?
**A.** -1.087%

**Q.** How did the “Percent Effect” value turn out when `CS(=O)(=O)N1Cc2ccnn2CC(C(=O)NCc2cccnc2)C1.O=C(O)C(F)(F)F.O=C(O)C(F)(F)F` (stereo unspecified) was run?
**A.** 101.4%

**Q.** Which “Percent Effect” value does the source give for `Cn1ccc(CS(=O)(=O)Cc2cccc(F)c2)cc1=O` here?
**A.** 13.57%

**Q.** For `CCN1CC2(CC1=O)CN(C(=O)COC)CCN(S(C)(=O)=O)C2` (stereo unspecified), which “Percent Effect” value is on record?
**A.** -10.66%

**Q.** `Cn1ncc2c(N3CCN(C(=O)c4ccsc4)CC3)ncnc21` was tested. Which “Percent Effect” value did it give?
**A.** 110.5%

**Q.** `NC(=O)[C@@H]1Cc2ccccc2CN1CCC(=O)N1CCOCC1` was tested. Which “Percent Effect” value did it give?
**A.** 8.62%

**Q.** With `CC(=O)N1CCCn2nc(CNS(=O)(=O)N3CCCCCC3)cc2C1` as the compound, how does the “Percent Effect” value read?
**A.** -0.4584%

**Q.** With `Br.O=C(O)c1csc(NCCc2ccccc2)n1` as the compound, how does the “Percent Effect” value read?
**A.** 93.16%

**Q.** With `CCn1cc(CNc2ccc(F)c(N3CCCS3(=O)=O)c2)cn1` as the compound, how does the “Percent Effect” value read?
**A.** -13%

**Q.** Which “Percent Effect” value does the source give for `CCc1ncc2c(n1)CN(CC(=O)N1CCc3sccc3C1)CC2` here?
**A.** 0.7848%

**Q.** How did the “Percent Effect” value turn out when `CC(=O)N1CCO[C@@H]2CN(S(=O)(=O)c3ccccc3F)C[C@@H]2C1` was run?
**A.** -1.494%

**Q.** How did the “Percent Effect” value turn out when `CC(C)c1cccc(-n2cc(O)c(C(=O)NCCCn3cccn3)n2)c1` was run?
**A.** -4.081%

**Q.** For `Cc1oc(C)c(C(=O)NCc2cccc(C(N)=O)c2)c1C`, which “Percent Effect” value is on record?
**A.** 95.24%

**Q.** Which “Percent Effect” value does the source give for `COc1ccc(-c2ccncc2)cc1CNC1CCCC1` here?
**A.** -7.134%

**Q.** Which “Percent Effect” value does the source give for `CCN(CC)S(=O)(=O)N1C[C@@H](O)[C@H](Oc2cccc(F)c2)C1` here?
**A.** 71.42%

**Q.** For `O=C(O)C(F)(F)F.O=C([C@H]1CC[C@@H]2[C@@H](CCN2C2CCCC2)O1)N1CCOCC1`, which “Percent Effect” value is on record?
**A.** 125.5%

**Q.** Which “Percent Effect” value does the source give for `CC(C)c1noc(C(C)N2CCN(Cc3ccsc3)CC2)n1` (stereo unspecified) here?
**A.** 12.33%

**Q.** How did the “Percent Effect” value turn out when `COCc1cc(CNC(=O)c2c(O)cccc2O)n[nH]1` was run?
**A.** 12.71%

**Q.** With `CCN(CC)c1nc(C)cc(C(=O)Nc2cccc(C(N)=O)c2)n1` as the compound, how does the “Percent Effect” value read?
**A.** 132.2%

**Q.** `CCOCCC(=O)NCc1ccnc(NC2CC2)c1` was tested. Which “Percent Effect” value did it give?
**A.** -81.15%

**Q.** Which “Percent Effect” value does the source give for `COCCN1CCc2ccc(=O)n(Cc3csc(C)n3)c2CC1.O=C(O)C(F)(F)F.O=C(O)C(F)(F)F` here?
**A.** -8.44%

**Q.** How did the “Percent Effect” value turn out when `Cl.c1cnc2[nH]c(C3CCCNC3)c(CN3CCCOCC3)c2c1` (stereo unspecified) was run?
**A.** 94%

**Q.** Which “Percent Effect” value does the source give for `CCn1nc(C)c(CCNC(=O)C2CCCN(CC(N)=O)C2)c1C` (stereo unspecified) here?
**A.** -1.587%

**Q.** Which “Percent Effect” value does the source give for `CC(C)N1CCC(c2n[nH]cc2S(C)(=O)=O)CC1` here?
**A.** 115.7%

**Q.** How did the “Percent Effect” value turn out when `CC(C)(C)OC(=O)N[C@H]1CCN(c2cncc(Br)c2)C1` was run?
**A.** 4.915%

**Q.** Which “Percent Effect” value does the source give for `O=C(c1nccc2ccccc12)N1CCCCC1Cn1cccn1` (stereo unspecified) here?
**A.** 116.9%

**Q.** `Cc1nn(C)c(Cl)c1C1CCCN1c1ncnc2c1CCC2` (stereo unspecified) was tested. Which “Percent Effect” value did it give?
**A.** 16.41%

**Q.** With `CCN(CC)S(=O)(=O)N1CCCN(CC2CCCO2)CC1` (stereo unspecified) as the compound, how does the “Percent Effect” value read?
**A.** 96.25%

**Q.** `CN(C)CC(=O)N1CCC2(CC1)COCCN(Cc1ccncc1)C2` was tested. Which “Percent Effect” value did it give?
**A.** -9.31%

**Q.** Which “Percent Effect” value does the source give for `Cc1ccc(CNC(=O)CC2C(=O)NCCN2Cc2ccccc2C)s1` (stereo unspecified) here?
**A.** 4.539%

**Q.** Which “Percent Effect” value does the source give for `O=C(CCc1nccs1)N1CCN(c2ncccn2)CC1` here?
**A.** -7.196%
